Measurements as given in PubChem BioAssay (Tox21).
A number with no mark means an inactive call. Results filed as inconclusive are left out. A call without a number means that no potency is given here. The source made the active and inactive calls. Calls follow the shape of the full dose curve.

Assays:
[1] = target: Acetylcholinesterase (Homo sapiens) (UniProt P22303); experiment: Acetylcholinesterase (AChE) small molecule antagonists: colormetric cell-based qHTS assay (AID 1347395); also: nearly all actives have a fitted effect of over 30% in size; also: potency is read from the fitted curve at half-maximal effect
Chain of Acetylcholinesterase (Homo sapiens) (P22303 whole entry, looked up): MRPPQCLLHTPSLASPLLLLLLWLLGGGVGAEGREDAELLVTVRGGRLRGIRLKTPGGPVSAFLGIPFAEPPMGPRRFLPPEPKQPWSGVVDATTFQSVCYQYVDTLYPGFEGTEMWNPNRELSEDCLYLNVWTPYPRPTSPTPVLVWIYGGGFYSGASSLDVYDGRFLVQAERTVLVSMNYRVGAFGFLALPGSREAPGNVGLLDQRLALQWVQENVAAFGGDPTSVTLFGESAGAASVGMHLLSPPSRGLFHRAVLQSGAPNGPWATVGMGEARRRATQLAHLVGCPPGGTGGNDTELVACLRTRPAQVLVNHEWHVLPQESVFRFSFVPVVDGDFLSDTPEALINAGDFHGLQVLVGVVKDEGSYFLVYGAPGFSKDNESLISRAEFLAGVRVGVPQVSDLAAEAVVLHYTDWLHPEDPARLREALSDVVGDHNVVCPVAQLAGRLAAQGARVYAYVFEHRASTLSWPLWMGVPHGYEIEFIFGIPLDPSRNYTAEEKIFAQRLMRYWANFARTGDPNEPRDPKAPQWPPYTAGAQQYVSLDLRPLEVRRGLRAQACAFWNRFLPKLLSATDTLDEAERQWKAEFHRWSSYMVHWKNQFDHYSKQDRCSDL
How it was run: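 Colorimetric readout: DTNB quantifies thiocholine from acetylthiocholine hydrolysed by endogenous AChE of SH-SY5Y cells (2,000/well, plated overnight). Compound pretreatment 30 min, substrate incubation 90 min, both 37 C.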

[2] = target: Acetylcholinesterase (Homo sapiens) (UniProt P22303); experiment: Acetylcholinesterase (AChE) small molecule antagonists: fluorescence cell-based qHTS assay (AID 1347398); settings: Potency: AChE activity; outcome: AChE activity; also: nearly all actives have a fitted effect of over 50% in size; also: potency is read from the fitted curve at half-maximal effect
How it was run: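 Homogeneous quantitative HTS format. SH-SY5Y cells seeded at 2,000 per well settle overnight at 37 C. Compound pretreatment runs 30 min (37 C, 5% CO2); substrate/probe mix then reacts 40 min at RT before reading 490/520 nm.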

[3] = target: Acetylcholinesterase (Homo sapiens) (UniProt P22303); experiment: Acetylcholinesterase (AChE) small molecule antagonists: enzyme-based qHTS assay with human liver microsomes (AID 1347399); settings: Potency: qHTS inhibition; outcome: qHTS inhibition; also: nearly all actives have a fitted effect of over 60% in size
How it was run: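 Recombinant human AChE (50 mU/mL in the enzyme mix) and human liver microsomes (0.25 mg/mL final) were preincubated with compound and NADPH (0.25 mg/mL final) for 30 min at 37 C. Acetylthiocholine/DTNB was then added; thiocholine was read colorimetrically after 10 min at room temperature.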

| Compound | Potency [1] | Potency [2] | Potency [3] | activity, negative = inhibition [1] | activity change, negative = inhibition [2] | activity change, negative = inhibition [3] |
| --- | --- | --- | --- | --- | --- | --- |
| CO[C@H]1C=CO[C@@]2(C)Oc3c(C)c(O)c4c(O)c(cc(O)c4c3C2=O)NC(=O)/C(C)=C\C=C/[C@H](C)[C@H](O)[C@@H](C)[C@@H](O)[C@@H](C)[C@H](OC(C)=O)[C@@H]1C | inactive | inactive | inactive |  |  |  |
| Cc1cc(S(=O)(=O)O)ccc1N=Nc1c(O)ccc2ccccc12 | inactive | inactive | inactive |  |  |  |
| CCN(CC)c1cccc(O)c1 | 36.3 µM (active) | 32.4 µM (active) | inactive |  |  |  |
| CC(=O)c1cnccn1 | inactive | inactive | inactive |  |  |  |
| Oc1c(Cl)cc(Cl)c(Cl)c1Cc1c(O)c(Cl)cc(Cl)c1Cl | inactive | inactive | inactive |  |  |  |
| O=C1NCCN1CCN1CCC(c2cn(-c3ccc(F)cc3)c3ccc(Cl)cc23)CC1 | inactive | 24.5 µM (active) | inactive |  |  |  |
| Cc1nnc(SCC2=C(C(=O)O)N3C(=O)[C@@H](NC(=O)Cn4cnnn4)[C@H]3SC2)s1 | inactive | inactive | inactive |  |  |  |
| CCCCCCCCCCCCCCC[C@H](O)[C@@H](N)CO | inactive | inactive | inactive |  |  |  |
| O=C(OC[C@H]1O[C@@H](OC(=O)c2cc(O)c(O)c(OC(=O)c3cc(O)c(O)c(O)c3)c2)[C@H](OC(=O)c2cc(O)c(O)c(OC(=O)c3cc(O)c(O)c(O)c3)c2)[C@@H](OC(=O)c2cc(O)c(O)c(OC(=O)c3cc(O)c(O)c(O)c3)c2)[C@@H]1OC(=O)c1cc(O)c(O)c(OC(=O)c2cc(O)c(O)c(O)c2)c1)c1cc(O)c(O)c(OC(=O)c2cc(O)c(O)c(O)c2)c1 |  |  |  | 1.72% [at 23.6 µM] | -11.1% [at 23.8 µM] | -0.451% [at 23.6 µM] |
| COc1ccc(-c2cc(=S)ss2)cc1 | inactive | inactive | inactive |  |  |  |
| COc1ccccc1NC(=O)c1cc2ccccc2cc1O | inactive | inactive | inactive |  |  |  |
| COC(=O)C1=C(C)NC(C)=C(C(=O)OC(C)C)C1c1cccc2nonc12 (centres undefined) | inactive | inactive | inactive |  |  |  |
| CNc1ccc(O)cc1 | 22.4 µM (active) | 31.7 µM (active) | inactive |  |  |  |
| CC(=O)OCC(=O)Nc1cc(C#N)cc(NC(=O)COC(C)=O)c1Cl | inactive | inactive | inactive |  |  |  |
| CCCCCCCCCCCCOC(=O)c1ccc(O)cc1 | inactive | inactive | inactive |  |  |  |
| COc1cc(C(C)C)c2c(c1)S(=O)(=O)N(COc1cc(=O)n3cccc(OCCN4CCCCC4)c3n1)C2=O | 19 µM (active) | 6.74 µM (active) |  |  |  | -1.08% [at 23.6 µM] |
| CC(C)(C)C1(CCc2ccc(Cl)cc2)CO1 (centres undefined) | inactive | inactive | inactive |  |  |  |
| CC(O)C(C)O (centres undefined) | inactive | inactive | inactive |  |  |  |
